# Measurements published in PubChem BioAssay AID1458 (National Center for Advancing Translational Sciences (NCATS), 2008).
# In all, about 210,000 compounds went through this assay and about 5,900 (2.8%) were called active. About 5% were inconclusive and are not listed. The sample as a whole holds a higher share of actives than the screen did. Unmarked numbers belong to inactive results. The call rests on the fitted dose curve; in most records, active means well fitted activation curve with a large enough effect; inconclusive means small, poorly fitted or top-dose-only effect; inactive means no such curve, though single readings can be large or run the other way.
# Experiment: qHTS Assay for Enhancers of SMN2 Splice Variant Expression; further: nearly all actives have a fitted effect of over 55% in size; on activity change, positive = activation: % of control where 0% means no effect
# Details: HEK293 SMN2-luciferase splicing reporter, luminescence, 30-36 h; series mostly up to 46.1 µM; activity change, positive = activation: at the top concentration
# How it was run: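 HEK293 cells carry an SMN2 minigene-luciferase reporter in which exon 7 inclusion puts luciferase in frame. Cells were seeded at 2000 cells/well, attached for 10-12 hours, then exposed to compounds for 30-36 hours at 37C before ONE-Glo luminescence.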
# Potency means the concentration at half of the fitted maximal effect.
SMILES,Potency,"activity change, positive = activation"
Cc1ccccc1Nc1nnc(SCC(=O)c2cc3ccccc3o2)s1,,-3.61%
COc1ccc(OC)c(-c2csc(-c3c(N)c(C(=O)c4ccccc4)n4ccccc34)n2)c1,,-0.921%
S=C(Nc1ccc(Br)cc1Cl)NC1CCN(Cc2ccccc2)CC1,,-68.5%
Cc1noc(NS(=O)(=O)c2ccc(N/C=C/C(=O)c3ccccc3)cc2)c1C,,20.6%
CCNC(=O)CSc1nc(-c2ccccc2)cs1,,16.8%
O=C(NC1CC1)c1ccc(-c2ccccc2)cc1,11.2 µM (active),
Cc1ccc(NC(=O)CN2CCC(C(N)=O)CC2)cc1[N+](=O)[O-],,8.3%
COc1ccc(C(=O)Nc2cccnc2)cc1C(=O)Nc1cccnc1,,-8.52%
C/C(=N\NC(=O)c1ccccc1C)c1ccc(N2CCOCC2)cc1,,16.8%
CCCOc1ccc(C(=O)NCCc2ccccc2)cc1,14.1 µM (active),
CN1CCN(c2ccc(NC(=O)c3ccc4c(c3)OCCO4)cc2Cl)CC1,14.1 µM (active),
Cc1cc(C)cc(NC(=O)CSc2oc(-c3ccccc3)nc2S(=O)(=O)c2ccc(Cl)cc2)c1,,0.788%
CCOc1c(CNCc2ccc(C(=O)O)cc2)cccc1OC,,0.734%
CCc1ccc(NC2Nc3cc(C)nn3S2)cc1 (centres undefined),11.2 µM (active),
COc1ccc(N2CCN(c3cc(C)nc4nncn34)CC2)cc1,,-15.9%
CC(C)(C)NC(=O)NC(=O)COC(=O)Cc1ccc(Cl)cc1Cl,,9.02%
O=C(Nc1ccc(Oc2ccccc2)cc1)c1ccco1,15.8 µM (active),
CC(C)CC(=O)NC(=S)Nc1cc(C(=O)O)ccc1Cl,,22.3%
COc1ccc(-c2c3c(=O)n(C)c(=O)n(C)c3c3c(C)nc4ccccc4n23)cc1,,7.52%
COc1ccc(-c2noc(CCC(=O)N(C)c3ccccc3C)n2)cc1,,-11.4%
Cc1ccnc(NC(=O)CCCOc2ccccc2)c1,,-24.8%
Cc1cc(C)cc(NC(=O)Cn2c(=O)c3ccccc3n3nncc23)c1,,7.67%
CC(C)Cn1c(=O)c2ccccc2n2c(CCC(=O)N3CCN(c4cccc(Cl)c4)CC3)nnc12,,-5.96%
CCOC(=O)c1ccc(-c2ccc(/C=C(\C#N)C(=O)Nc3ccc(OCC)cc3)o2)cc1,,-11.3%
Cc1ccc(-c2cc(C(=O)NCc3cn(C)nc3C)c3cc(Br)ccc3n2)cc1,,21.7%
Cc1cccc(N2CCN(C(=O)c3oc(=O)c4ccccc4c3-c3ccccc3)CC2)c1C,,-0.849%

SMILES,Potency,"activity change, positive = activation"
COc1ccc(NC(=O)C2CCCN(S(=O)(=O)c3c(C)[nH]c(=O)[nH]c3=O)C2)c(OC)c1 (centres undefined),,7.41%
O=[N+]([O-])c1cc(C(F)(F)F)ccc1NN=C1CCCC1,,5.28%
O=C(Nc1ccn(Cc2ccc(F)cc2)n1)c1ccncc1,,-62.6%
CCc1ccc(-c2nnn(Cc3nc4ccccc4s3)n2)cc1,,-8.76%
O=C(NCc1ccccn1)Nc1ccc(F)cc1,,9.31%
CN(Cc1ccccc1)C(=O)c1cn(C)c2ccc(S(=O)(=O)N(C)C3CCCCC3)cc2c1=O,,-3.3%
Cc1ccc(CNC(=O)CCc2c(C)nc3nc(CNC(=O)OC(C)(C)C)nn3c2C)cc1,,-8.75%
Cc1cccc2c1-c1sc(C(=O)Nc3ccc(F)cc3F)cc1CO2,,-7.99%
Cc1ccc(CN2COc3cc(C)c4c(oc(=O)c5ccccc54)c3C2)cc1,,-3.2%
COc1ccccc1N1CCN(C(=O)c2cn(-c3ccccc3)nc2-c2cccnc2)CC1,22.4 µM (active),
Cc1nn(Cc2ccccc2)c(Cl)c1C(=O)OC1CCOC1=O (centres undefined),,15.5%
CCOc1ccc(C(=O)c2cn(Cc3ccccc3OC)c3ccc(F)cc3c2=O)cc1,,6.96%
CSc1ccc(C#N)cc1NC(=O)c1cccc(Cl)c1,,12.8%
CCNS(=O)(=O)c1ccc(NC(=O)CSc2nc(-c3ccco3)cc(C(F)(F)F)n2)cc1,,-10.1%
Cc1cccc(NC(=O)CSc2nnc(-c3ccco3)o2)c1,,13.2%
O=C(CSCc1cccs1)N1CCCC1,12.6 µM (active),
COc1ccc(-c2nn(-c3ccccc3)cc2/C=C\C(=O)Nc2ccc(C(=O)O)cc2)cc1,,-2.02%
COc1cc(OC)cc(-c2nc3nc(C)c(CCC(=O)Nc4ccc(C)cc4)c(C)n3n2)c1,,-1.68%
COc1ccc(S(=O)(=O)N(C)C)cc1NC(=O)CSc1ncccn1,,1.93%
N#CC(=C1CCCC1)c1nc(-c2ccc(Cl)cc2)cs1,,37.8%
Cc1cc2c(=O)n(C)c(SCC(=O)c3cc4ccccc4o3)nc2s1,,-1.87%
O=C(Nc1cccc(Cl)c1N1CCOCC1)c1ccc2c(c1)OCCO2,,-0.872%
COc1ccc(-n2ncc3c(N4CCCc5ccccc54)ncnc32)cc1,,-16.2%
COc1ccc(-c2nc(CCNC(=O)c3ccc(Br)o3)cs2)cc1,,-57.5%
CC(=O)c1cccc(NC(=O)Nc2ccc(C)cc2)c1,,-13.7%
O=C(c1cc(-c2cccs2)on1)N1CCCCC1,14.1 µM (active),

SMILES,Potency,"activity change, positive = activation"
CCOC(=O)c1ccc(NC(=O)c2csc3c2CCCCC3)cc1,inactive,
O=C(Nc1ccc(Cl)cn1)c1ccc2c(c1)OCCO2,2.51 µM (active),
Cc1n[nH]c(=S)n1/N=C/c1ccc(Br)o1,,2.13%
CCc1ccc2oc(-c3ccc(NC(=O)c4cc5ccccc5o4)cc3)nc2c1,,6.02%
O=C(Nc1cc2ccccc2oc1=O)C1CCCCC1,4.47 µM (active),
CCOc1ccc(S(=O)(=O)Nc2nc3cc(OC)ccc3s2)cc1,,8.16%
CC1=C(C(=O)OCc2ccc(C)cc2)C(c2c(Cl)cccc2Cl)CC(=O)N1 (centres undefined),,1.93%
Cc1ccc(-c2nc(CS(=O)(=O)CC(=O)NCc3ccccc3Cl)c(C)o2)cc1,,5.89%
COc1ccc(C2(Nc3cccc(F)c3)C(=O)c3ccccc3C2=O)cc1,,10.5%
CNC(=S)N/N=C/c1ccc(OCc2ccccc2)c(Br)c1,,3.28%
CCc1ccc(CN(Cc2ccco2)C(=O)c2ccccc2Cl)cc1,,-13.4%
COc1ccccc1Nc1nc(N)nc(N)c1S(=O)(=O)c1ccccc1,,10.2%
Cc1nnc(SCC(=O)N2CCc3ccccc32)n1-c1ccccc1,,-11.7%
Cc1oc(-c2ccccc2F)nc1CN1CCC(C(=O)NCCc2ccc(Cl)cc2)CC1,,8.98%
CCOc1ccc2nc(Nc3nc4ccc(NC(C)=O)cc4s3)sc2c1,,-9.63%
C/C(=N\NC(=O)c1nc(C)cc(C)n1)c1ccccc1,11.2 µM (active),
CS(=O)(=O)c1ccc2c(c1)SC1=NC(=O)/C(=C/c3ccco3)C(=N)N12,,9.12%
COc1ccc2c(c1)CCc1c(C(=O)Nc3c(C)n(C)n(-c4ccccc4)c3=O)noc1-2,,-28%
COC(=O)c1ccc(OC)c(Cn2c(=O)n(Cc3ccccc3)c(=O)c3c2c2cc(OC)ccc2n3C)c1,,-3.23%
CC(OC(=O)c1ccc2ccccc2n1)C(=O)c1ccccc1 (centres undefined),,-3.13%
Cn1c(=O)c2c(nc(SCC(=O)Nc3ccc(F)cc3)n2Cc2ccccc2)n(C)c1=O,,-3.7%
CCc1nnc(NC(=O)c2c(O)c3c([nH]c2=O)CCCC3)s1,14.1 µM (active),
COc1ccc(C/C(C)=N/NC(=O)c2cc(C)oc2C)cc1,,-0.732%
C(=N\n1cnnc1)/c1cccnc1,,3.41%
COc1ccccc1C(=O)Nc1c(C(=O)N(C)Cc2ccccc2)sc2nc(C)c(Cl)c(C)c12,,-27.4%
Cc1noc(C)c1/C=N/Nc1ccc2ccccc2n1,14.1 µM (active),

SMILES,Potency,"activity change, positive = activation"
O=C(COc1ccc2oc3c(c2c1)CCCC3)Nc1ccccn1,20 µM (active),
Fc1ccc2nc(Nc3nc4c(s3)CCCC4)sc2c1,14.1 µM (active),
Cn1c(=O)nc2n(-c3ccc(Br)cc3)c3cccc(Cl)c3cc-2c1=O,,9.55%
Cc1ccc(C)c(N2CCN(C(=O)CCc3c(C)nc4c(c3C)c(=O)n(C)c(=O)n4C)CC2)c1,,4.7%
CCC1=Nc2cc(C(=O)NCC(C)c3ccccc3)ccc2Sc2ccc(C)cc21 (centres undefined),,-29.9%
O=C(Nc1cccc(S(=O)(=O)Nc2ccc(Cl)cc2)c1)c1ccc2c(c1)OCCO2,,-59.3%
COc1cccc(-c2nc(CS(=O)(=O)CC(=O)NCCc3ccc(OC)c(OC)c3)c(C)o2)c1,,-49.1%
CSCCC(NS(=O)(=O)c1ccc2c(c1)oc(=O)n2C)C(=O)NCc1ccccc1 (centres undefined),,-3.7%
Cc1cc(C)c2oc(C(=O)Nc3c(C(=O)Nc4ccccc4)oc4ccccc34)cc(=O)c2c1,,-0.706%
O=C(CCSc1ccccc1)N1CCN(c2ccccc2F)CC1,11.2 µM (active),
COc1ccccc1OCc1nc2ccccc2s1,3.16 µM (active),
O=C(NNc1ncnc2c1cnn2-c1ccccc1)c1ccco1,,-26.9%
COc1ccc(OCc2cccc(C(=O)N3CCCC3)c2)cc1,2.51 µM (active),
Cn1c(=O)n(Cc2ccco2)c(=N)c2c3c(sc21)CCCC3,,-0.885%
CCCOc1ccccc1C(=O)NCCCC(=O)O,,-16.9%
CCOc1ccc(S(=O)(=O)c2cn(Cc3ccccc3)c3ccc(OCC)cc3c2=O)cc1,,1.43%
Cc1ccc(Cl)cc1N1CCN(C(=O)C2CCC(CNS(=O)(=O)c3cccs3)CC2)CC1 (centres undefined),,-13.3%
Cc1cccc(NC(=O)Cn2c(C(F)(F)F)nc3ccccc32)c1C,,-13.6%
Cc1ccc(-c2nc3ccccn3c2Nc2c(C)cccc2C)o1,,-0.98%
O=C(Nc1cc(N2CCOCC2)ncn1)NC1(C(F)(F)F)Oc2ccc(Cl)cc2O1 (centres undefined),20 µM (active),
CCN(CC)CCNC(=O)c1cc2c(=O)oc3ccc(C)cc3c2s1,,-6.23%
CC1CCCN(c2ccc(C(=O)NCCc3ccccc3)cn2)C1 (centres undefined),11.2 µM (active),
O=c1[nH]c(CCl)nc2cc(-c3ccc(Cl)cc3)sc12,7.08 µM (active),
c1ccc(CSc2nnc(-c3ccco3)n2Cc2ccccc2)cc1,22.4 µM (active),
O=C(CS(=O)(=O)Cc1ccccc1)NCC1CCCO1 (centres undefined),,-7.83%
CC(=O)Nc1ccc(-c2csc(NC(=O)Nc3ccccc3)n2)cc1,,-80.3%
